In the library only some 10% were active in any assay of this set; here they are far more common.
HEK cytotox: HEK 293 cell cytotoxicity. actives 6.6% (n = 94,000). Potency, µM (top dose mostly 115 µM), for the others: top-dose activity change, negative = cytotoxicity, actives largely listed as inhibitors. HEK 293 viability, ATP luminescence (CellTiter-Glo), 48-72 h; also: % is scaled to controls: 0 for no effect and ±100 for the full control effect; nearly all actives have a fitted effect of over 60% in size
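HEK 293 cells at 250 cells/well were exposed to compounds by pintool transfer for 48 or 72 hr at 37 degree Celsius, 5% CO2. Viability was read as ATP-coupled luminescence with CellTiter-Glo after 10 min at room temperature.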
hNpr1 antagonist: blocks ANP-stimulated signaling of human Npr1 receptor; actives 1.6% (n = 76,000); P16066; AID 1347048; HEK293 hNpr1 GloSensor cGMP, ANP-stimulated luminescence; Potency, µM (highest dose often 46.3 µM), for the others: top-dose activity change, negative = inhibition, actives largely listed as inhibitors; calls by dose curve; also: % is scaled to controls: 0 for no effect and ±100 for the full control effect; nearly all actives have a fitted effect of over 60% in size
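Compound pre-incubated 30 min at room temperature on GloSensor-loaded HEK293 cells stably carrying hNpr1 and the pGS-40F cGMP biosensor. Stimulation uses hNppA at 0.1 nM final; luminescence is taken at baseline and 20 min post-agonist.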
GPT2 inhibitor: blocks human glutamate pyruvate transaminase 2; Q8TD30; Recombinant GPT2, coupled pyruvate oxidase/HRP Amplex Red fluorescence; Potency, µM (top dose mostly 57.7 µM), without a hit: at the top dose activity change, negative = inhibition, actives largely listed as inhibitors; actives 0.25% (n = 100,000); AID 1671188; also: % is scaled to controls: 0 for no effect and ±100 for the full control effect; nearly all actives have a fitted effect of over 60% in size
Target sequence (Q8TD30 whole entry, looked up): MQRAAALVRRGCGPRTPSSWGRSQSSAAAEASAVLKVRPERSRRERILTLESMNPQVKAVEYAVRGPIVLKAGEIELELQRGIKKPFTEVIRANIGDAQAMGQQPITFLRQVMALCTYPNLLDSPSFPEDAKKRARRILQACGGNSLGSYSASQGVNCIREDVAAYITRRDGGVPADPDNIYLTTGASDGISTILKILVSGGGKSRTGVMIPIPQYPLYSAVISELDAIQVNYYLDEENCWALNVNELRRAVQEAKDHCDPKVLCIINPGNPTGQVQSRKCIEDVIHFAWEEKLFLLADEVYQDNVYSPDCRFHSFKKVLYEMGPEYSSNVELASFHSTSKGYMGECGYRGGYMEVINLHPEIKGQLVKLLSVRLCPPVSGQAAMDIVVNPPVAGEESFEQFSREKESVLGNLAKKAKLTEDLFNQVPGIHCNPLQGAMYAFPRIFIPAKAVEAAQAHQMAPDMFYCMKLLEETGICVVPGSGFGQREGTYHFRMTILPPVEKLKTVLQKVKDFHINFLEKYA
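Fluorescence read-out: pyruvate from GPT2 turnover coupled to pyruvate oxidase, HRP and Amplex Red (0.2mM ThPP, 0.2U/mL PO and HRP, 50uM Amplex final). Substrates 250uM a-KG, 2mM L-alanine; enzyme 10ng/uL; 30 min RT.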
NIH3T3 tox: NIH 3T3 cell cytotoxicity; AID 1345082; NIH 3T3 viability, CellTiter-Glo ATP luminescence, 48-72 h; Potency, µM (titrated, usually from 96.7 µM), for the others: at the highest dose activity change, negative = cytotoxicity, most hits filed as inhibitors; actives 4.3% (n = 94,000); also: % is scaled to controls: 0 for no effect and ±100 for the full control effect; nearly all actives have a fitted effect of over 55% in size
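Viability of NIH 3T3 cells after 48 or 72 hr compound treatment at 37 °C was assessed by CellTiter-Glo, with luminescence imaged following a 10 min room-temperature step.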
FLuc inh-1: Photinus pyralis luciferase inhibition | actives 2.5% (n = 76,000) | AID 1347043 | P08659 | Potency, µM (series often up to 115 µM), hits mostly inhibitors | purified P. pyralis luciferase, luminescence, biochemical; also: % is scaled to controls: 0 for no effect and ±100 for the full control effect; nearly all actives have a fitted effect of over 65% in size
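Inhibitors were tested against purified firefly luciferase in a biochemical, low-substrate format (both substrates at 10uM) and luminescence measured with a CCD imager.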
FLuc SDR no ATP: binders stabilizing firefly luciferase, without ATP; shares compounds with FLuc inh-1; Purified FLuc-C-HiBiT, Nano-Glo HiBiT luminescence, no ATP; Potency, µM (doses to about 32.7 µM), inactives show at the highest dose activation (signal gain), usual class: activators; actives 7.8% (n = 1,300); AID 1963318; also: nearly all actives have a fitted effect of over 55% in size
FLuc SDR ATP: binders stabilizing firefly luciferase, plus ATP; Potency, µM (series often up to 32.7 µM), for the others: top-dose activation (gain of signal), usual class: activators; purified FLuc-C-HiBiT + ATP, HiBiT complementation luminescence; actives 8.7% (n = 1,300); shares compounds with FLuc inh-1;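 also: signal reports ligand binding via conformational change of the enzyme rather than luciferase catalysis; % of control where 0% means no effect; nearly all actives have a fitted effect of over 55% in size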
FLuc inh-2: inhibitors of firefly luciferase enzymatic activity. shares compounds with FLuc inh-1. purified FLuc-C-HiBiT enzyme, luciferin luminescence. actives 42% (n = 1,300). Potency, µM (series often up to 32.7 µM), for the others: at the top dose activity change, negative = inhibition, actives largely listed as inhibitors; also: % is scaled to controls: 0 for no effect and ±100 for the full control effect; nearly all actives have a fitted effect of over 70% in size
Active calls of the source: *; i = inactive; ? = inconclusive; · = not tested or not shown; [ ] = dose if it differs, or a comment. Unless noted, calls follow the shape of the dose curve; as a rule, active = well fitted curve in the direction sought with a large enough effect; inconclusive = small, poorly fitted or top-dose-only effect, or another doubt; inactive = no such curve, though single readings can be large; an effect the other way counts as inactive or inconclusive. Potency is read from the fitted curve at half-maximal effect.

SMILES	HEK cytotox	hNpr1 antagonist	GPT2 inhibitor	NIH3T3 tox	FLuc inh-1	FLuc SDR no ATP	FLuc SDR ATP	FLuc inh-2
CN1CCCN(C(=O)Nc2ccc3c(c2)OCCO3)c2ccccc21	-18%	-16%	0%	?	11µM*	26%	?	?
COc1ccccc1-c1ncc2c(n1)OCCN(c1cccc(C(F)(F)F)c1)C2=O	?	-5%[70.6 µM]	?	?	i	·	·	·
O=C(NCc1ccccc1)C1=NO[C@@H]2CN(Cc3cccc(F)c3F)C[C@H]12	?	7%[70.6 µM]	-13%[88.5 µM]	-28%[138 µM]	i	·	·	·
Cc1ccc(-c2cc3c(=O)n(CCNC(=O)c4ccco4)ccn3n2)c(C)c1	?	-12%	i	?	8.9µM*	22%	15%	?
CCOc1ccc(-c2cn3nc(CC(C)C)sc3n2)cc1	·	·	·	·	·	26%	16%	5µM*
Cc1onc(-c2cnn(C)c2NCCc2ccccc2)c1C(=O)N1CCC(F)(F)CC1	?	0%[70.6 µM]	i	?	i	·	·	·
O=C1N(Cc2ccccn2)C[C@H]2CN(Cc3ccc(C(F)(F)F)cc3)CCN12	?	?	1%[88.5 µM]	?	i	·	·	·
CCCN1CCC2(CCN(C(=O)c3ccccc3C)CC2)Oc2ccccc21	?	26%	3%	?	i	·	·	·
O=S(=O)(c1ccc(F)cc1)N1CCC(OC2CCN(Cc3ccccc3)CC2)CC1	?	0%	i	?	i	·	·	·
CCN1C(=O)CCc2cc(NC(=O)c3ccc(OC(F)(F)F)cc3)ccc21	50µM*	-2%	-2%	45µM*	14µM*	22%	15%	?
COc1cccc(CN2C(=O)CCCCC2C(=O)NC2CCS(=O)(=O)C2)c1 (stereo not given)	-3%	0%	i	i	i	·	·	·
CC(C)n1cnnc1CC1CCN(C(=O)Nc2ccc3c(c2)OCCO3)CC1	i	-15%	i	3%	7.9µM*	26%	?	9.9µM*
Cc1noc(-c2cn(C3CCCN(C(=O)c4cccc5[nH]ccc45)C3)nn2)n1 (stereo not given)	?	-15%	i	-32%	?	·	·	·
O=C1CCCCC(C(=O)N2CCc3ccccc3C2)N1 (stereo not given)	?	5%	i	i	i	·	·	·
Cc1ccccc1[C@H]1C[C@@H](O)[C@@H](O)[C@@H]1NC(=O)c1nc2ccccc2s1	?	-11%[70.6 µM]	0%[88.5 µM]	?	i	·	·	·
COc1ccc(-c2nc3ccccc3s2)cc1NC(=O)c1cccc(F)c1	·	·	·	·	·	9%	8%	-12%
O=C(NC1CCCN(c2cc(-c3ccccc3)[nH]n2)C1)c1ccccc1Cl (stereo not given)	?	-7%	-17%	?	?	·	·	·
COc1cccc(Nc2ccc(CN3CCC(C)(NC(C)=O)C3)cc2)c1 (stereo not given)	?	?	-18%[88.5 µM]	89µM*	4µM*	10%[49.3 µM]	14%[49.3 µM]	?
CN1CCCCCC(O)c2cc(C(=O)NCC3CC3)ccc21 (stereo not given)	-16%	-4%	-3%	-25%	i	·	·	·
CCc1ccc(CNC(=O)C2CCN(C(=O)c3ncn4c3COC(c3ccc(F)cc3)C4)CC2)cc1 (stereo not given)	-16%	0%	i	-11%	?	·	·	·
O=C(NC[C@H]1O[C@H](Cc2cc(CN3CCOCC3)on2)CC[C@@H]1O)c1ccccc1	1%[172 µM]	0%[70.6 µM]	-10%[88.5 µM]	1%[138 µM]	i	·	·	·
CC(C)NC(=O)N1CCCC(C(=O)N2CCC(c3nc4ncccc4[nH]3)C2)C1 (stereo not given)	-1%	·	2%	-9%	·	·	·	·
